Compounds with a hit are over-represented: about 1.6% of the library has one in this group of screens.
KCNQ2 block = KCNQ2 (rat) channel inhibition; O88943; B-score at 10 µM; 310,000 compounds, 1.1% hits; CHO-K1 KCNQ2, FluxOR thallium flux, 20 min; hits give low values;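 active means fluorescence ratio B-score at most minus 3 library SDs, with starting brightness B-score within 2 library SDs, cut at about -5.5 in these data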
KCNQ2 pot = enhances the rat KCNQ2 potassium channel. O88943. CHO-K1 KCNQ2, FluxOR thallium flux fluorescence; hits give high values. B-score at 10 µM. 310,000 compounds, 0.54% hits. AID 2239;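 active means fluorescence ratio B-score at least 3 SD of library B-scores, with initial fluorescence B-score within 3 of them, cut at about 5.3 in these data; same plate scores as AID 2156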;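 further: B-score of peak minus minimum over baseline fluorescence ratio after K+ and Tl+ stimulus; positive B-score means potentiation of KCNQ2 with more thallium influx and brighter signal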
Kir21 confirm = confirmation of mouse Kir2.1 potassium channel inhibitors; Tl flux remaining, % of negative control (hits give low values), % at 10 µM; shares compounds with KCNQ2 pot; Kir2.1-expressing cells, FluxOR thallium flux fluorescence; hits give low values; 2,300 compounds, 41% hits;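 active means Primary-screen hit whose thallium flux fell at least 3 control SD below untreated wells in both duplicates, with normal baseline fluorescence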;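 further: 0% = blank wells without stimulus and 100% = stimulated no-compound controls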
HEK293 Tl flux = counter-screen for Kir2.1 inhibitors: effect in parental HEK293 cells; shares compounds with KCNQ2 pot; 2,300 compounds, 19% hits; FluxOR thallium flux fluorescence; 0% = unstimulated blank wells; FluxOR signal as % of negative control (100 = no effect), % at 10 µM;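 active means dye signal at least 3 control SD above or below untreated wells in both duplicates, raw fluorescence within 3, either direction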;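 further: percent is based on the flux ratio of peak minus minimum fluorescence over baseline F0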
CHO-K1 ctr = alters thallium flux in parental CHO-K1 cells, KCNQ2 counter-screen. activity increase over 3SD of controls, % at 10 µM. shares compounds with KCNQ2 pot. AID 2282. 1,200 compounds, 43% hits. FluxOR thallium flux fluorescence; zero = vehicle mean+3SD, 100% = vehicle-minus-blank window;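 active means signal rise of at least 3 SD above the untreated control mean, in both duplicate wells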;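 further: counter screen of KCNQ2 potentiator hits so any rise reflects channel-independent effects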
KCNQ1 sel pot = tests whether KCNQ2 potentiators also act on human KCNQ1; CHO KCNQ1 stable, FluxOR thallium flux fluorescence; beyond 3SD, as % of vehicle-control signal; shares compounds with KCNQ2 pot; activation over 3SD threshold, % at 10 µM; 1,200 compounds, 28% hits;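 active means fluorescence ratio rise of at least 3 SD of vehicle wells above their mean, in both replicate wells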;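 further: 0% = vehicle mean plus 3 SD and 100% = vehicle minus unstimulated blank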
Target sequence (P51787 whole entry, looked up): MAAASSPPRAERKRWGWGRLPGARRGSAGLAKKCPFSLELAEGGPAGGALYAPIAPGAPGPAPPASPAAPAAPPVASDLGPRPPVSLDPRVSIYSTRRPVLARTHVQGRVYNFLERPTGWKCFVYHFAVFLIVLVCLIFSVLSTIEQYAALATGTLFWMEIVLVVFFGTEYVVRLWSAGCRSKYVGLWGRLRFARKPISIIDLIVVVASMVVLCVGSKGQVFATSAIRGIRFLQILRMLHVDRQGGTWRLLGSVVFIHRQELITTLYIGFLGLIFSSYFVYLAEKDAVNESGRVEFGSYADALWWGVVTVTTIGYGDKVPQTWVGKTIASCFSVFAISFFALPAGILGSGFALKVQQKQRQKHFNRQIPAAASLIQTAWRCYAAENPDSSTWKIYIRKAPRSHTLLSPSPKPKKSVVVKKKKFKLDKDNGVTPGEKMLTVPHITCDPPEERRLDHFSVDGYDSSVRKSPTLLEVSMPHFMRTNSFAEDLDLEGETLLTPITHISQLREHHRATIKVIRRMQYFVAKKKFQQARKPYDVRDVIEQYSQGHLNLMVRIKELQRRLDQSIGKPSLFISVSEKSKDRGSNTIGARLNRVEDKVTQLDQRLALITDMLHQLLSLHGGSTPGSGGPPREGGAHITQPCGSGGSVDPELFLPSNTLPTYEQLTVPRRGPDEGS
KCNQ2 pot conf = confirmation of rat KCNQ2 potassium channel potentiators; shares compounds with KCNQ2 pot; CHO-KCNQ2 cells, FluxOR thallium flux fluorescence; potentiation, less the hit threshold, % at 10 µM; 1,200 compounds, 68% hits; AID 2287;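 active means fluorescence ratio rising 3 SD or more over the vehicle control mean in both replicates, plus primary screen hit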;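 further: peak minus minimum thallium fluorescence divided by baseline after K/Tl stimulus; 0% = vehicle mean plus 3 SD and 100% = vehicle minus unstimulated blank difference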
Kir2-1 sel = tests whether KCNQ2 potentiators also affect mouse Kir2.1. shares compounds with KCNQ2 pot. HEK293 Kir2.1, FluxOR thallium flux fluorescence. activity over 3SD threshold, % at 10 µM. 1,200 compounds, 2% hits. AID 2345;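 active means fluorescence ratio rise of at least 3 SD above the vehicle-control mean, seen in both replicates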;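 further: 0% = vehicle mean plus 3 SD and 100% = vehicle minus no-stimulus blank window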
KCNQ2 W236L pot = KCNQ2 potentiators acting on retigabine-insensitive rat KCNQ2 W236L mutant | shares compounds with KCNQ2 pot | CHO KCNQ2-W236L, automated patch clamp current | current increase over 3SD of negative controls (%), hits give high values, % at 25 µM | 940 compounds, 10% hits;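 active means current increase at least 3 SD of the untreated controls above them in both duplicate recordings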
An asterisk follows results filed as active; i = inactive; . = not tested or not shown.

SMILES | KCNQ2 block | KCNQ2 pot | Kir21 confirm | HEK293 Tl flux | others
CCOc1ccc2[nH]c(C)c(CN3CCCCCC3)c(=O)c2c1 | i | . | . | .
CSc1ccccc1NC(=O)CN(C1CCCCC1)S(C)(=O)=O | i | . | . | .
CC(C)(c1ccccc1)c1ccc(OCCCN2CCNCC2)cc1 | i | 1.98 | 49.5%* | i
Cc1ccccc1C(=O)NNC(=O)c1cccc(Br)c1 | i | 0.2 | . | .
CC1=C(C(N)=O)C(c2cccs2)n2nc(-c3cccc(C)c3)nc2N1 (stereo not given) | i | 0.02 | . | .
Cc1[nH]n(-c2ccccc2)c(=O)c1S(=O)(=O)c1ccccc1 | i | . | 28.5%* | i
COC(=O)c1ccc2c(=O)n(Cc3ccc(C(=O)NCCCN4CCC(C)CC4)cc3)c(=S)[nH]c2c1 | i | 1.24 | . | .
CSc1ccc(NC(=O)NCCCN2CCC(Cc3ccccc3)CC2)cc1 | i | . | 63.5%* | i
COc1ccc(S(=O)(=O)N2CCOC23CCN(S(=O)(=O)c2cc(F)ccc2F)CC3)cc1 | i | . | . | .
CCCCCNC(=O)c1ccc2c(=O)n(CC3CCCO3)c(=O)[nH]c2c1 (stereo not given) | i | 6.09* | i | i | CHO-K1 ctr=-9.8;KCNQ1 sel pot=-28.3;KCNQ2 pot conf=-12.4;Kir2-1 sel=-41.1
COC(=O)c1cc(=O)n(Cc2ccc(OC)c(OC)c2)c(=Nc2ccc(F)cc2)s1 | i | . | . | .
COc1ccc(S(=O)(=O)N2CCOC23CCN(S(=O)(=O)c2c(C)cc(C)cc2C)CC3)cc1 | i | . | . | .
O=C(Cc1cccs1)NC(c1ccccc1)c1ccccc1 | i | . | . | .
COc1cc(CNCCCN2CCOCC2)cc(Br)c1OCc1ccc(Cl)cc1 | i | . | 33.0%* | i
NS(=O)(=O)c1ccc(CCNCc2cc(Br)ccc2OCc2ccccc2F)cc1 | i | . | 64.5%* | i
NC(=O)C1CCN(C(=O)COc2ccc3ccccc3c2Br)CC1 | i | . | . | .
Cc1ccccc1OCC(=O)Nc1cccc(Cl)c1C | i | 0.3 | . | .
COc1ccc(Cl)cc1NC(=O)CN(C)C(=O)c1cc2c(s1)CCC(C)C2 (stereo not given) | i | . | . | .
Cc1noc(C)c1COC(=O)C1CCN(S(=O)(=O)c2c(Cl)cccc2Cl)CC1 | i | 0.93 | . | .
COC(=O)c1cc(F)c(-n2cncn2)c(F)c1 | i | 0.25 | . | .
C=CCc1ccc(OCCN2CCc3ccccc3C2)c(OC)c1 | i | 0.84 | 20.0%* | i
Cc1ccc(-c2ccc(C(=O)O)[nH]2)cc1 | i | . | . | .
O=[N+]([O-])c1ccccc1COc1ccc(Cl)c2cccnc12 | i | . | . | .
Cc1cc(-n2c(C)cc(C(=O)CSc3nncn3C(C)C)c2C)no1 | i | 0.44 | . | .
Cc1cccc(OCC(=O)Nc2ccccc2C(F)(F)F)c1 | i | . | . | .
SMILES | KCNQ2 block | KCNQ2 pot | Kir21 confirm | HEK293 Tl flux | others
COc1ccc(C(CCNC(C)c2ccccc2)C(C)C)cc1 (stereo not given) | i | 0.56 | 47.5%* | i
COc1cccc(/C=N\NS(=O)(=O)c2ccccc2)c1OC | i | . | . | .
COc1cccc2cc(C(=O)NCCN3CCOCC3)c(=O)oc12 | i | . | . | .
COc1ccc(-c2nn(-c3ccccc3)cc2C(=O)NC(=S)NNC(=O)c2ccncc2)cc1 | i | . | . | .
CN(C)c1ccc(/C=C(/NC(=O)c2ccccc2Cl)C(=O)NCCN2CCOCC2)cc1 | i | 2.22 | . | .
COc1cccc(CC(NC(C)=O)C(=O)NC2CCN(C(=O)C3CC3)CC2)c1OC (stereo not given) | i | 0.03 | . | .
O=C(Nc1cccc(OC(F)(F)F)c1)c1ccc(Br)o1 | i | 10.9* | i | i | CHO-K1 ctr=11.5*;KCNQ1 sel pot=-20.4;KCNQ2 pot conf=-2.0;Kir2-1 sel=-31.9;KCNQ2 W236L pot=22.4%*
Cn1c(=O)c(C(=O)Nc2ccccc2S(N)(=O)=O)c(O)c2ccccc21 | i | 5.95* | i | i | CHO-K1 ctr=-18.7;KCNQ1 sel pot=-11.2;KCNQ2 pot conf=-4.0;Kir2-1 sel=-34.7
Cc1cc(C(=O)CSc2nn3c(=O)c(C(C)(C)C)nnc3s2)c(C)n1C | i | . | . | .
CSc1ccccc1NC(=S)NCc1ccc(Cl)cc1 | i | 0.49 | . | .
COc1ccc(CCC(=O)OCc2csc(CC(=O)Nc3ccccc3C)n2)cc1 | i | . | . | .
Cc1cc(C)c2oc(C(=O)N3CCN(C)CC3)cc(=O)c2c1 | i | 0.6 | . | .
Cc1ccc(S(=O)(=O)N2CCC(C(=O)N/N=C/c3cccnc3)CC2)cc1 | i | 0.01 | . | .
CN(C(=O)c1cc(S(=O)(=O)N2CCOCC2)cs1)c1ccccc1 | i | 0.44 | . | .
Cc1c(C(=O)OCC(=O)N(C)c2ccccc2)oc2ccccc12 | i | . | . | .
O=C(NCc1ccc(F)cc1)C(c1ccccc1)c1ccccc1 | i | . | . | .
COc1ccc(NC(=O)C(c2ccc(OC)cc2)N(C)C(=O)c2cnccn2)cc1 (stereo not given) | i | 6.44* | i | i | CHO-K1 ctr=0.6*;KCNQ1 sel pot=-24.9;KCNQ2 pot conf=24.4*;Kir2-1 sel=-27.9;KCNQ2 W236L pot=i
CCOC(=O)C1CCCN(c2c(C(=O)c3ccccc3)cnc3ccccc23)C1 (stereo not given) | i | . | . | .
COc1ccc2oc(C(=O)OCC(=O)N(C)C3CCCCC3)c(C)c2c1 | i | 0.8 | . | .
COC(=O)c1ccc(NC(=S)NC2CCCCC2)cc1 | i | . | . | .
O=C(Nc1ncc2c(n1)-c1ccccc1CC2)c1cccs1 | i | 9.65* | i | i | CHO-K1 ctr=-8.9;KCNQ1 sel pot=-9.1;KCNQ2 pot conf=29.4*;Kir2-1 sel=-14.3;KCNQ2 W236L pot=i
Cc1ccc(CNCCCSc2nc(C)cc(C)n2)cc1 | i | . | . | .
O=C(Nc1ncc2c(n1)-c1ccccc1CC2)c1ccccc1 | i | 8.52* | i | 73.0%* | CHO-K1 ctr=-6.0;KCNQ1 sel pot=72.8*;KCNQ2 pot conf=16.8*;Kir2-1 sel=-49.9;KCNQ2 W236L pot=i
O=C(O)CCC(=O)NNc1nc(-c2ccccc2)c2cc(Cl)ccc2n1 | i | . | . | .
O=C(Nc1cccc(N2C(=O)C=CC2=O)c1)c1cccs1 | i | . | 72.0%* | i
CC(C)Oc1ccc(C(CCN)C2CCCCC2)cc1 (stereo not given) | i | . | 43.5%* | 65.0%*
